Several values for one entry are separate records, joined by “and”; a condition that tells them apart may be missing. Identical values can stand only once.
Assay: sensitizers of A549 cells to miR-34 induction, primary screen, imaging, A549 dox-inducible miR-34, nuclei and caspase counts (AID 1347080); further: test concentration not given here
Conditions: A549 miR-34 inducible, Hoechst nuclei count, 48 h; measured here: total cells without miR-34 induction

| SMILES | cell count |
| --- | --- |
| CC[C@H](NC(C)C)[C@H](O)c1ccc(O)c2[nH]c(=O)ccc12 | 9400 and 10800 |
| COc1cc2nccc(Oc3ccc(NC(=O)Nc4ccc(F)cc4F)c(F)c3)c2cc1OC | 2020 and 3280 |
| O=c1[nH]nc(Sc2ncc([N+](=O)[O-])s2)n1-c1ccc2c(c1)OCCO2 | 1660 |
| N[C@H](CSC(c1ccccc1)(c1ccccc1)c1ccccc1)C(=O)O | 8660 |
| O=c1cc(-c2cccc3c2Sc2ccccc2S3)oc(N2CCOCC2)c1 | 6400 and 5730 |
| COc1nccc(-c2c(-c3ccc(F)cc3)ncn2C2CCC(O)CC2)n1 (centres undefined) | 7050 |
| CCc1c2c(nc3ccc(O)cc13)-c1cc3c(c(=O)n1C2)COC(=O)[C@]3(O)CC | 1960 and 2080 |
| CCOc1cc(C(=O)Nc2ccc(Cl)c(-c3nc4ccccc4[nH]3)c2)cc(OCC)c1OCC | 6020 |
| Oc1ccc2ccccc2c1SSc1c(O)ccc2ccccc12 | 7910 and 8360 and 9070 |
| CC(Oc1ccc(O)cc1)(P(=O)(O)O)P(=O)(O)O | 9200 |
| CCN(CC)CCCC(C)Nc1nc(C)cc(Nc2ccc3nc(C)cc(N)c3c2)n1 (centres undefined) | 8160 and 9370 |
| CN1C(=O)C(Cc2c[nH]c3ccccc23)NC1=S (centres undefined) | 8780 and 8510 |
| COc1ccc([C@@H]2CNC(=O)C2)cc1OC1CCCC1 | 9370 |
| O=C1Nc2ccc(I)cc2/C1=C/c1cc(Br)c(O)c(Br)c1 | 8730 and 4120 and 10300 |
| O=C(O)C1CCCN(CCC=C(c2ccccc2)c2ccccc2)C1 (centres undefined) | 9480 and 9430 |
| CCOc1ccc(Nc2nc(-c3c(C)nc4ccccn34)cs2)cc1 | 2140 |
| Nc1ncnc2nc(-c3ccc(N4CCOCC4)nc3)cc(-c3cccc(Br)c3)c12 | 7640 |

| SMILES | cell count |
| --- | --- |
| Fc1ccc(Cl)cc1-c1nc(Nc2ccncc2)c2nccnc2n1 | 9590 |
| Cc1cc(NC(=O)Nc2ccc(N(C)C)cc2)c2cc(F)cc(F)c2n1 | 7070 and 8990 |
| Cc1ccc(/C=N/NC(=O)c2ccccc2Oc2ccccc2)o1 | 8520 |
| O=C(O)c1ccc2cc(-c3ccc(O)c(C45CC6CC(CC(C6)C4)C5)c3)ccc2c1 | 1530 |
| COc1cc(OC)c(NC(=O)Nc2cc(C)on2)cc1Cl | 10400 and 9800 |
| NC(=O)c1ccc2[nH]ccc2c1 | 10000 and 9740 |
| Cc1[nH]c(/C=C2\C(=O)Nc3ccccc32)c(C)c1CCC(=O)O | 6730 |
| CCOC(=O)C1=C(C)NC(=S)NC1c1cccc(O)c1 (centres undefined) | 3060 and 7690 |
| CCOC(=O)C1=C(N)Oc2ccc(Br)cc2C1C(C#N)C(=O)OCC (centres undefined) | 6840 |
| Cc1cc(I)ccc1Nc1c(C(=O)NOCC2CC2)cc(F)c(F)c1F | 1150 |
| COc1ccc(CCN(C)CCCOc2ccc(S(=O)(=O)c3c(C(C)C)c4ccccc4n3C)cc2)cc1OC | 219 |
| CCC(C)N(C)C(=O)c1cc2ccccc2c(-c2ccccc2Cl)n1 (centres undefined) | 9100 and 7610 |
| COC1CCC(C(=O)c2ccc3nc4c(cc3c2)CCCO4)CC1 (centres undefined) | 8760 |
| O=C(O)c1ccc(-c2c[nH]c3ncc(-c4ccccc4)cc23)cc1C1CCCC1 | 3460 and 4530 |
| CC(C)[C@H](CO)Nc1nc(Nc2ccc(C(=O)O)c(Cl)c2)c2ncn(C(C)C)c2n1 | 9770 |
| N#Cc1c(O)c2c(-c3ccc(-c4ccccc4O)cc3)csc2[nH]c1=O | 10900 and 9540 |
| O=c1[nH]c(-c2ccc(C(F)(F)F)cc2)nc2c1CSCC2 | 4660 and 5860 and 8410 |

— PubChem BioAssay
